# High-throughput results (PubChem)
# HCMV inh – human cytomegalovirus inhibition; 4.5% of 410,000 active; HFF cells, HCMV-luciferase reporter, 72 h; stronger effect = lower value; activity change, negative = inhibition, % at 57.5 µM; in the data active = activity change below about -60%; inconclusive = no clear call, values can overlap the other calls; inactive = above about -39%
#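 Human foreskin fibroblasts infected with luciferase-reporter HCMV at MOI 1 PFU/cell, compounds at two doses. Luciferase measured 72 h post infection; normalized to buffer-only basal and Salinomycin (10uM) controls.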
# Pf growth 96h – P. falciparum growth inhibition at 96 hours; Potency, µM (highest dose often 28.7 µM), usual class: inhibitors; P. falciparum luciferase reporter growth, 96 h; 6.9% of 320,000 active
#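 Luminescence readout: decreased luciferase signal marks inhibited growth of reporter-expressing P. falciparum in infected red cells (2% hematocrit, 0.05% parasitemia final), exposed to compound two generations (96 h, 37 C, 5% CO2).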
# Pf growth 48h – inhibits P. falciparum growth in the first generation, 48 h. Potency, µM (series often up to 28.7 µM), actives largely listed as inhibitors. P. falciparum luciferase growth in erythrocytes, 48 h. 5.9% of 310,000 active. AID 504832
#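 Cell-based growth assay: transgenic P. falciparum expressing firefly luciferase, cultured in red cells within RPMI 1640 containing 0.5% w/v Albumax, 24 mM bicarbonate and gentamycin. A drop in luciferase activity indicates inhibition.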
# HCV inhibitor – blocks hepatitis C virus; 3.4% of 340,000 active; Huh7.5.1 HCVcc-Cre infection, luciferase reporter, 44 h; Potency, µM (series often up to 41.8 µM), actives largely listed as inhibitors
#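 After 44 h co-culture of compound, cells and HCVcc-Cre (~0.5 moi), substrate is added for 15 min at room temperature and luciferase measured over 15 sec. Cells were seeded at 1,000/well and pre-cultured 4 h.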
# A number is an active result; n = inactive; u = inconclusive; x = no result given; + = active, no number; ! = repeats disagree; [ ] = another dose, or the depositor's remark. Compounds with a hit are over-represented: about 13% of the library has one in this group of screens. Unless noted, calls follow the shape of the dose curve; as a rule, active = well fitted inhibition curve with a large enough effect; inconclusive = small, poorly fitted or top-dose-only effect, or another doubt; inactive = no such curve, though single readings can be large or run the other way.
SMILES,HCMV inh,Pf growth 96h,Pf growth 48h,HCV inhibitor
C=CCn1c(CCNC(=O)c2cccs2)nnc1SCC(=O)Nc1cccc(C(C)=O)c1,n,9.3µM,n,n
O=S(=O)(NCc1cccs1)c1ccc(Cl)s1,n,7.4µM,n,n
O=C(O)CNC(=O)C(c1ccccc1)c1ccccc1,n,n,13µM,n
Cc1ccc(S(=O)(=O)N2CCN(Cc3noc(CCC(=O)N4CCCCC4)n3)CC2)c(C)c1,n,x,x,x
O=C(c1ccc(Cl)cc1)C1C2C(=O)N(c3ccccc3)C(=O)C2C2CCCN21 (centres undefined),n,15µM,u,n
Cc1ccc(Cn2nc3c(cc2=O)CCc2ccccc2-3)cc1,n,n,n,14µM
O=C(Nc1ccc2oc(-c3ccncc3)nc2c1)c1cccs1,n,u,n,u
CCOC(=O)Nc1nnc(-c2cccc(OC)c2)s1,-66,x,n,n
CN(C)c1cccc(C(=O)OCC(=O)Nc2ccccc2-c2ccccc2)c1,n,u,u,u
CN(C)c1ccc(C(CNC(=O)c2ccccc2)N2CCc3ccccc32)cc1 (centres undefined),n,x,x,x
NNC(=O)c1ccc(N2CCc3ccccc32)c([N+](=O)[O-])c1,n,n,u,n
Nc1nc(C23CC4CCC(CC(C4)C2)C3)cs1,u,n,u,n
COc1ccc(/C=N/NC(=O)c2[nH]c3ccc(C)cc3c2-c2ccccc2)c(C(=O)O)c1OC,n,n,n,n
COc1ccc(NC(=O)Cn2c(=O)n(Cc3nc(-c4ccccc4)no3)c(=O)c3cc4c(cc32)OCO4)c(OC)c1,n,x,x,x
Cc1ccc2oc(C(=O)NCc3ccc4c(c3)OCO4)c(C)c2c1,n,n,n,n
Cc1nn(-c2ccccc2)c(N)c1C1(O)C(=O)N(C(C)C)c2ccccc21 (centres undefined),n,n,n,n
CCCC(c1nnnn1CC1CCCO1)N1CCN(c2nc3ccccc3s2)CC1 (centres undefined),n,n,12µM,n
CN(CC(=O)O)S(=O)(=O)c1cc(Cl)ccc1Cl,n,n,n,n
Cc1cccc(NC2=C(NCCO)C(=O)c3ccccc3C2=O)c1,n,n,4.7µM,n
CCCCNC(=O)c1cccc(S(=O)(=O)N2CC3(C)CC2CC(C)(C)C3)c1 (centres undefined),u,12µM,u,u
O=C(CSc1nc2c([nH]c3ccccc32)c(=O)n1-c1ccc(F)cc1)N1CCCCCC1,n,x,x,x
Cc1ccc(C(=O)N2CCCC(C(=O)c3ccc(Oc4ccccc4)cc3)C2)cn1 (centres undefined),u,8.3µM,n,u
CCOC(=O)c1c(NC(=O)CSc2nnc(-c3ccccc3C)n2C)sc(C(C)=O)c1C,n,x,u,10µM
CCOC(=O)c1c(C=O)c(C)n(Cc2ccccc2Cl)c1C,n,x,3.29µM,u
COC(=O)c1ccc(Cl)cc1NC(=O)N(C)CCc1c(C)nn(C)c1C,n,x,x,x
SMILES,HCMV inh,Pf growth 96h,Pf growth 48h,HCV inhibitor
C[N+](C)(C)CCCCCCCCCC[N+](C)(C)C,n,0.26µM,0.66µM,n[8.37 µM]
Cc1ccc(C)c(OCC(=O)OCC(=O)Nc2c(C)nn(-c3ccccc3)c2C)c1,n,n,n,n
Cc1ccc(SCc2ccc(C(=O)NCc3ccncc3)cc2)cc1,-78,n,n,n
CCN(C=NC1=NN(c2cccc(C(F)(F)F)c2)CC1)CC,n,n,n,11µM
CCn1cc(C(=O)NCc2ccc(C)cc2)c(=O)c2cc(S(=O)(=O)N(C)C3CCCCC3)ccc21,n,x,x,x
CC(=O)Nc1ccc(C)c([N+](=O)[O-])c1,n,n,n,n
O=C(COc1c(Cl)cc(Cl)cc1Cl)c1ccc(Cl)cc1,n,11.7µM,n,n
CC(C)CCCCCCCCc1cccc(O)c1C(=O)O,n,x,x,x
CCc1ccccc1NC(=O)CSc1ccsc1[N+](=O)[O-],-65.9,2.33µM,n,u
Cc1sc2nc(SCC(=O)c3cc(C)n(CC4CCCO4)c3C)n(C(C)C)c(=O)c2c1C (centres undefined),n,8.28µM,u,u
Cc1cccc(NS(=O)(=O)c2ccc(NC(=O)N3CCCC3)cc2)c1,n,x,x,x
Cc1cc(C)c(-c2cc(NC(=O)COC(=O)c3ccc(NC(=O)CC#N)cc3)n(-c3ccccc3)n2)cc1C,n,u,u,n
CCCCCCCSc1cc(OC)c(CCNC)cc1OC,-98.6,u,u,u
COc1cc(CNC(C)c2ccccc2)cc(Br)c1OCc1ccccc1 (centres undefined),n,u,u,u
CCOc1ccc(Nc2c(S(=O)(=O)c3ccccc3)cnc3ccc(CC)cc23)cc1,n,x,x,x
CCOC(=O)c1c(NC(=O)CN2CCCc3ccccc32)sc(C)c1C,n,u,u,3.2µM
COC(=O)c1nc(NC(C)=O)n[nH]1,x,u,n,x
O=C(CSc1nnc(COc2ccc(Cl)cc2)o1)N1c2ccccc2CCc2ccccc21,n,u,u,10µM
Cc1cccc(-n2nnnc2SCC(=O)c2cc(C)n(CC3CCCO3)c2C)c1 (centres undefined),n,u,n,u
CCC/C(=N/NC(=O)c1csc(C)c1C)c1ccc(Cl)s1,n,x,n,u
Cc1cccc(NC(=S)NNc2ncc(C(F)(F)F)cc2Cl)c1,u,u,n,11µM
Cc1ccc2nc(-c3ccc(F)cc3)c(Cc3ccsc3)n2c1,n,x,x,x
COC(=O)c1ccc(N2C(c3cc(OC)cc(OC)c3)=Cc3ccc(OC)cc3C2CC(=O)c2ccco2)cc1 (centres undefined),n,x,x,x
N#CCC(=O)Nc1ccc(C(=O)OCc2ccccc2Oc2ccccc2)cc1,n,u,10.4µM,n
Cc1cc(C(=O)CSc2nc3ccccc3o2)c(C)n1CC1CCCO1 (centres undefined),-69.8,n,x,u
Cc1cccc(C)c1NS(=O)(=O)c1cc2c3c(c1)CC(=O)N3CCC2,-65,u,9.3µM,n
